In PubChem BioAssay AID434994 (NMMLSC, 2010):
This is one part of the list. The source made the active and inactive calls.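 How the source made its calls: active means superoxide signal below 65% of the plate average of sample wells; inactive means the rest.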

Assay: retest of yeast aging ROS inhibitors – cherry picked compounds, confirmation (AID 434994);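 further: cells aged with compound for 7 days at 30 degrees C before staining; 100% equals mean DHE fluorescence of all compound wells on the plate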
Conditions: S. cerevisiae aging, superoxide DHE fluorescence; at 10 µM; stronger effect = lower value

Superoxide response (% of plate), inactive:
COc1cccc(NC(=O)NCCN2CCCCC2)c1 101%
CCCC(C)C(=O)OCC(=O)Nc1c(Br)cc(C)cc1Br (stereo unspecified) 101%
Cc1ccc(-c2nc(CSCC(=O)NC3CCN(Cc4ccccc4)CC3)c(C)o2)cc1 101%
CC1CCCN(S(=O)(=O)c2ccc(C(=O)Nc3nnc(-c4ccncc4)o3)cc2)C1 (stereo unspecified) 111%
CC(C)(C)NC(=O)COc1ccc(CNc2ccc3[nH]c(=O)[nH]c3c2)cc1 96.2%
CC(=O)NC1=NN(C(C)=O)C(C)(CCS(=O)(=O)c2ccc(Cl)c(Cl)c2)S1 (stereo unspecified) 101%
